Assay outcomes: PubChem, National Center for Advancing Translational Sciences (NCATS)
LDHA block = blocks human lactate dehydrogenase A | AID 1347041 | purified LDHA, NADH/diaphorase-resazurin fluorescence; hits give low values | actives 0.15% (n = 480,000) | P00338 | activity change, % (values are at about 110 or 230 µM); in the data active = activity change below about -30%; inconclusive = mostly about -25% to -30%;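 note: plate controls were DMSO wells for no effect and wells without enzyme for full effect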
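Enzyme activity of human lactate dehydrogenase 5 (2 nM; 0.06 mM NADH, 0.2 mM pyruvate, 5 min, RT) is measured via a resazurin/diaphorase fluorescence readout of residual NADH.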
PI5P4Ka inh = PI5P4K alpha (human) kinase inhibition | actives 1.2% (n = 330,000) | max response, % | PI5P4Kalpha enzyme, ADP-Glo luminescence, 60 min; hits give low values | P48426; active = max response of -50% or lower; inconclusive = between -30% and -50%; inactive = -30% or higher; note: value at the top dose of about 77 µM; % is set by controls: 0 for no effect and ±100 for the full control effect
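Compounds were pin-transferred onto PI5P4Kalpha and substrate in HEPES pH 7.4 buffer with EGTA, CHAPS and 5% DMSO. ATP (5 microM final) started the reaction, which ran 60 minutes at room temperature before ADP-Glo detection.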
DRD3 agonist = agonists of human D3 dopamine receptor. P35462. D3R DiscoveRx beta-arrestin cells, luminescence, 90 min. max activation, %. actives 0.58% (n = 410,000); in the data active = max activation above about 30%; note: 0% is about no effect
Target sequence (P35462 whole entry, looked up): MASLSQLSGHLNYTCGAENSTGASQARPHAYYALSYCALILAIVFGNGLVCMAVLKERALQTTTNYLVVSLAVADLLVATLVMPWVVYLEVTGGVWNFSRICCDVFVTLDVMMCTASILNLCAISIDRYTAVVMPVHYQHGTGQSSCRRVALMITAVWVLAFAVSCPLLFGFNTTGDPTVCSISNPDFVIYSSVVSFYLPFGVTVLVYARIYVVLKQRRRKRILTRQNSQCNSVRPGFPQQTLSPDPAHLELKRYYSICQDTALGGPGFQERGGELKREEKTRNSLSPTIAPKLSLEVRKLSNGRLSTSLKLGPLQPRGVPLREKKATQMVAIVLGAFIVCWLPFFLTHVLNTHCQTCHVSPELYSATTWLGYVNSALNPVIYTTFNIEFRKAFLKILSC
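Cells at 1500/well, incubated overnight, then treated with pinned compounds (dopamine as control) for 90 min at 37 degrees C. DiscoveRx reagent added for 30 - 60 minutes at room temperature; luminescence read.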
PI4K2A inh = blocks human PI4K2A kinase activity. purified PI4K2A, ADP-Glo luminescence, 1 h; hits give low values. activity change, negative = inhibition, % at 76.9 µM. actives 0.13% (n = 420,000). AID 1346378; in the data active = activity change below about -50%; inconclusive = mostly about -30% to -49%;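 note: -100% = wells without enzyme as full effect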
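ADP-Glo luminescence measured ADP generated by PI4K2A enzyme (4 ug/mL before mixing) with 1.2 mM PI substrate (pre-mix) and 300 microM ATP (pre-mix). Tris pH7.5 buffer with MgCl2, Triton X-100; 1 h reaction at ambient temperature.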
D3 antag = D3 dopamine receptor (human) antagonism; P35462; D3R cells, DiscoveRx beta-arrestin luminescence, antagonist mode; hits give low values; max response, negative = inhibition, %; actives 2.5% (n = 360,000); in the data active = max response below about -50%; inconclusive = no clear call, values can overlap the other calls; note: % is set by controls: 0 for no effect and ±100 for the full control effect
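Cells expressing the human receptor were seeded at 1500 cells/well, incubated overnight at 37 degrees C in 5% CO2, then exposed to library compounds with dopamine controls for 90 minutes at 37 degrees C before luminescent detection.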
Active calls of the source: *; ? = inconclusive; · = no result given. Hits are enriched below; roughly 3.3% of the tested compounds scored in any of these assays.

SMILES	LDHA block	PI5P4Ka inh	DRD3 agonist	PI4K2A inh	D3 antag
C(=N\N=C1c2ccccc2-c2ccccc21)/c1ccncc1	3	·	·	·	·
O=C(NCCN1CCN(c2ccccc2F)CC1)C1CCCN(S(=O)(=O)c2cnc[nH]2)C1 (stereo not given)	-1	-4	27	-4	-56*
O=C(CN1C(=O)CSc2ccc(S(=O)(=O)N3CCOCC3)cc21)NCCCN1CCc2ccccc2C1	-6	0	-11	3	-62*
O=C(CSc1nc2ccccc2o1)Nc1ccc(F)cc1F	0	·	·	·	·
N#CC(Cc1cccnc1)C(=O)Nc1ccc(F)cc1 (stereo not given)	3	·	·	·	·
CCN(CC)CCNCC(O)(c1ccc(Cl)cc1)c1ccc(Cl)cc1	-4	21	-25	-5	-60*
Cc1ccc(-c2nn(-c3ccccc3)cc2/C=N/NC(=O)c2ccc(Br)o2)cc1	-4	2	39*	-2	1
Cc1nn(-c2ccc3nncn3n2)c2c1C(c1cccc(Br)c1)CC(=O)N2 (stereo not given)	-3	·	·	·	·
Cc1ccc(C(=O)c2coc3ccc(OCC(=O)O)cc23)cc1	-3	?	-5	-1	-61*
C/C(=N/Nc1ccc(S(N)(=O)=O)cc1[N+](=O)[O-])c1ccc(Cl)c(Cl)c1Cl	-14	·	·	·	·
C#CCOCCOCCOCCNc1nc(N2CCN(C(=O)CCCCCCCCCCNC(=O)Cn3cc(C[C@@H](C)O)nn3)CC2)nc(N2CCN(C(=O)CCCCCCCCCCNC(=O)[C@H](CCCCN)n3cc(C[C@@H](C)CC)nn3)CC2)n1	1	?	-18	-5	?
CCCCCOc1ccc(C2C(C(=O)c3ccc(C)o3)=C(O)C(=O)N2c2cc(C)on2)cc1 (stereo not given)	3	-55*	-7	-2	2
C#CCCOC(=O)N1C2=NC(C(=O)OC)=C(C(=O)OC)[C@@H]3N(C)c4ccccc4[C@]23C[C@H]1CO	2	4	-4	-1	0
O=C(c1ccco1)N1CCN(CCOc2ccc(F)cc2)CC1	-2	4	20	-3	-11
CCc1cc(C(=O)NNC(=S)Nc2cccc(C)c2)cs1	-1	-20	-8	2	-101*
Cc1cccc(C(=O)N[C@@H](C)C(=O)O)c1	0	·	·	·	·
COCc1cc(C)[nH]c(=O)c1C#N	-3	3	-10	-1	-53*
Cc1ccc(F)c(NC(=O)c2ccn(Cn3nnc(-c4ccccc4)n3)n2)c1	5	·	·	·	·
Cc1[nH]n(-c2ccccc2)c(=O)c1/C=N/NC(=O)c1ccc(O)cc1O	0	-16	5	-5	13
O=C(NCCN1CCC(Cc2ccccc2)CC1)C1CCCN(S(=O)(=O)c2cnc[nH]2)C1 (stereo not given)	-7	-8	-15	-4	-77*
COc1ccccc1C(c1nnnn1Cc1ccccc1)N1CCN(C2CCCC2)CC1 (stereo not given)	-2	-6	-7	-18	-58*
O=C(CN1CCCC1)N1CCCc2ccccc21	-11	3	-13	-3	?
O=C(NC1CCN(Cc2ccccc2)CC1)C12CC3CC(CC(C3)C1)C2	-8	·	-9	2	-88*
COC(=O)c1cnn(-c2ccc(C(=O)Nc3ccc(C)cc3Br)cc2)c1N	12	·	·	·	·
CCOc1ccc(S(=O)(=O)Nc2ccccc2SC)cc1	-3	·	-17	0	-65*
SMILES	LDHA block	PI5P4Ka inh	DRD3 agonist	PI4K2A inh	D3 antag
Cc1ccc(/C=C/C(=O)N2CCCN(C(=O)/C=C/c3ccc(C)cc3)CC2)cc1	-7	-8	-13	-4	-58*
O=c1ccc(N2CCCN(S(=O)(=O)c3cccc4nsnc34)CC2)nn1-c1ccccc1	-17	·	·	·	·
CN(C)CCn1c(=O)n(Cc2ccco2)c(=O)c2c3c(sc21)CCCCC3	-3	·	2	4	-4
COc1cc(Cl)c(S(=O)(=O)N2CCCC2)cc1Cl	-5	2	1	-5	58
Cc1ccc2nc(-c3ccc(NC(=O)[C@@H]4CCCN4C(=O)c4cccs4)cc3)sc2c1	0	·	·	·	·
Cn1c(NN)nc2c1c(=O)n(Cc1ccccc1)c(=O)n2C	1	-58*	1	-10	-19
Cc1cccc(N2C(=O)CS/C2=N\NC(=O)c2ccc(Br)cc2)c1C	0	·	-3	-13	-79*
CCc1ccc(CCC(=O)NCc2ccncc2)cc1	-3	·	·	·	·
COC(=O)[C@H](Cc1ccccc1)NS(=O)(=O)N[C@@H](Cc1ccccc1)C(=O)OC	1	-1	0	4	5
COc1ccc(C(=O)C2CCCN(C/C=C/c3ccccc3OC)C2)c(OC)c1 (stereo not given)	-1	8	-28	7	-72*
Cc1oc(-c2nc3ccccc3n2C)cc1C(=O)c1ccccc1	11	?	3	-19	-60*
CC(=O)NC(Nc1ccc2ccccc2c1)C(Cl)(Cl)Cl (stereo not given)	14	·	·	·	·
Cn1c(CCCOc2ccc(Cl)cc2Cl)nnc1SCc1ccccc1Cl	0	·	·	·	·
CCN(Cc1cccs1)C(=O)NCc1ccc(F)cc1	-10	·	·	·	·
COc1ccc(S(=O)(=O)NC(C)C(=O)Nc2ccccc2)cc1Cl (stereo not given)	-3	9	-1	-1	5
COc1cccc(NC(=S)N/N=C2/CCCCc3ccccc32)c1	-7	0	-16	2	-60*
CC(C)C(=O)Nc1ccc2[nH]cc(C(C(=O)O)N3CCN(c4ccc(F)cc4)CC3)c2c1 (stereo not given)	4	·	·	·	·
COc1ccccc1CN(CCCO)CC(C#N)CCC#N (stereo not given)	1	·	·	·	·
COc1ccc2c(=O)cc(CO)oc2c1	2	-2	38*	-3	0
c1ccc2c(c1)CCc1ccccc1C2=C1CCNCC1	-4	2	-14	-3	-85*
O=C(COC(=O)c1ccc(OCC2CCCO2)cc1)c1ccc2c(c1)OCO2 (stereo not given)	-24	·	·	·	·
CCCCS/C(N)=N/N=C/c1ccccc1O	-3	11	-3	5	-50*
C/C(=N/Nc1ccc(S(N)(=O)=O)cc1[N+](=O)[O-])c1ccc(Br)cc1	-12	·	·	·	·
CCCC(=O)N1N=C(c2ccc(F)cc2)CC1c1ccc2nccnc2c1 (stereo not given)	5	·	·	·	·
CCOC(=O)C1CCN(Cc2cn[nH]c2-c2ccccc2)CC1	-21	·	-8	6	-66*
CC1CCCN(CCOCCSc2ccccc2)C1 (stereo not given)	?	1	-12	0	-73*
Cc1ccc(C)c(N2CCN(C(=O)c3ccc4c(c3)nc3n4CCCC3)CC2)c1	5	·	·	·	·
Cc1ccc2[nH]c3c(=O)n(CC(=O)Nc4ccccc4N4CCN(C)CC4)ncc3c2c1	-13	-2	-18	-3	-55*
